Screening results from PubChem BioAssay.
This is a sample that favours compounds with a hit; in the whole collection about 4.1% have one here.
Shn3 3UTR inh: reduction of Shn3 3'UTR firefly luciferase signal, primary screen, Schnurri-3 inhibitor project, cell-based, Clone20 osteoblasts, set 2. inhibition, % at 12.5 µM. Clone20 osteoblast Shn3 3'UTR firefly luciferase, 24 h. actives 0.52% (n = 360,000);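 active = mean inhibition of at least 75% with every replicate also reaching 75%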;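 also: 0% = median of neutral control wells and 100% = pilot-screen positive control compound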
TROY signal inh: inhibitors of TROY-driven NF-kB signaling, primary screen, Q293 LMP1-TROYcd cells, NF-kB luciferase, uHTS. Q293 LMP1-TROYcd NF-kB luciferase reporter, 4 h. actives 0.98% (n = 360,000). AID 1347056, 2019. inhibition, % at 10 µM;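 active = compounds whose plate-normalised and pattern-corrected inhibition of the luciferase reporter signal at the single screening dose is 50% or more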
LMP1 NFkB inh: EBV LMP1-driven NF-kappaB luciferase reporter inhibitors, primary screen, cell-based, luminescence, single point; LMP1-induced NF-kappaB luciferase reporter cells; inhibition, % at 12.5 µM; actives 0.69% (n = 350,000); AID 504558, 2011; in the data active = inhibition above about 41%;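 also: 0% = neutral control wells and 100% = reference inhibitor control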
MITF TRPM1 inh: inhibitors of MITF-dependent TRPM1 promoter reporter, primary screen, cell-based, SK-MEL-5, single point, luciferase. SK-MEL-5 TRPM1 promoter luciferase, 24 h. inhibition, % at 12.5 µM. AID 488899, 2010. actives 0.83% (n = 330,000);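 active = mean inhibition across replicates of 60% or more, whatever share of single replicates reaches that level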
TWEAK Fn14 block: inhibitors of TWEAK-Fn14 signaling, primary screen, luciferase reporter cells, uHTS; actives 2% (n = 360,000); inhibition, % at 10 µM; TWEAK-stimulated Fn14 reporter cells, luciferase luminescence, 8 h; AID 1159606, 2016; in the data active = inhibition above about 50%
Peg3 prom inh: Peg3 promoter-driven luciferase inhibitors, primary screen, cell-based, HeLa, luciferase luminescence; AID 588405, 2011; actives 1.7% (n = 360,000); inhibition, % at 20 µM; HeLa PEG-Prom luciferase reporter, overnight;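 active = inhibition of at least 50% at 20 µM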
The depositor's hits bear a star; x = no result shown.

SMILES | Shn3 3UTR inh | TROY signal inh | LMP1 NFkB inh | MITF TRPM1 inh | TWEAK Fn14 block | Peg3 prom inh
COc1ccc(N(C)S(=O)(=O)c2cccc(C(=O)NC3CCCC3)c2)cc1 | 32.3 | 10.2 | 8.2 | 5.7 | 15.0 | 14.6
COc1ccc(NC(=S)NNc2ccc([N+](=O)[O-])cc2S(=O)(=O)Nc2ccc(C)cc2C)cc1 | 25.0 | 29.4 | 11.9 | 3.5 | 36.6 | 52.5*
OC(CN1CC=C(/C=C/c2ccc(Br)cc2)CC1)c1ccccc1 (stereo not drawn) | -1.3 | -0.9 | -19.9 | 0.7 | -22.0 | 11.7
CCOC(=O)c1ccc(S(=O)(=O)N2CCN(c3ccccn3)CC2)cc1 | 15.9 | 8.1 | 7.5 | 2.5 | 1.4 | 8.8
CCN1CCN(CC(=O)Nc2nc3ccc(OC)cc3s2)CC1 | 4.1 | -16.2 | -7.8 | 1.7 | 16.8 | 11.2
Oc1c(CN2CCOCC2)cc(CN2CCOCC2)c(O)c1O | 2.0 | 5.0 | 2.8 | -4.4 | 52.2* | 3.7
Cc1ccc(C(=S)N2CCN(Cc3ccccc3)CC2)cc1 | -8.5 | -12.4 | -2.7 | 9.1 | -16.6 | 12.4
O=C1Nc2ccccc2/C1=N\N=C\C1=C(N2CCOCC2)C(=C\c2ccccc2)/CC1 | 18.6 | -6.7 | 10.5 | 19.7 | 23.8 | 77.4*
Cc1c(Cl)cccc1NC(=S)NCCc1ccc(Cl)cc1 | 13.3 | 13.0 | 1.1 | -9.4 | -12.6 | -8.0
CCOC(=O)C1=C(COC(=O)c2ccccc2[N+](=O)[O-])NC(=O)NC1C (stereo not drawn) | -8.8 | -9.6 | 4.9 | 4.2 | -9.1 | 6.2
COc1ccc(-c2cc(N3CCCC3)n3ncnc3n2)cc1 | 26.0 | 8.1 | 9.8 | -7.8 | -10.4 | 7.1
CCN(CC)S(=O)(=O)c1ccc(N2CCOCC2)c(NC(=O)c2ccc(=O)[nH]c2)c1 | -1.9 | -5.8 | -3.8 | 13.5 | 26.3 | 2.4
CCNC(=S)N/N=C/c1cn(Cc2ccc(F)cc2)c2ccccc12 | 39.7 | 11.7 | -2.7 | -13.1 | -0.8 | 10.9
CC(=O)c1c(O)cc(O)c(C(C)=O)c1O | 12.4 | 59.0* | 3.1 | 13.2 | -27.9 | 5.1
O=[N+]([O-])c1cc(S(=O)(=O)NCCCN2CCOCC2)ccc1Cl | -17.2 | -20.3 | -11.2 | 5.2 | 20.3 | 28.1
O=C(CN1CCN(C(=O)c2ccco2)CC1)Nc1ccc2c(c1)OCCO2 | 32.8 | 52.6* | 12.9 | -7.9 | 64.5* | -21.7
Cc1ccc(-n2c(C)cc(C3=NNC(=NC4CC4)SC3)c2C)cc1C | 43.8 | 18.1 | -24.1 | 1.1 | 30.9 | -68.2
N#CC(c1ccc(Cl)cc1)c1ccc2c(C(F)(F)F)cc(C(F)(F)F)nc2n1 (stereo not drawn) | 88.7* | 79.1* | 52.3* | 78.7* | 65.1* | 51.6*
Cc1ccc2nc(Cl)c(/C=N/NC(=O)c3ccccc3O)cc2c1 | 4.1 | 51.7* | -2.0 | -0.6 | -10.2 | -1.2
CCOc1ccc(Br)cc1CNc1ccc2c(c1)OCCO2 | 20.6 | 87.4* | 26.8 | 9.8 | 83.1* | -56.6
Cc1ccc(CNC(=O)Cn2cnc3c(OCc4ccccc4)ncnc32)o1 | 1.2 | -11.8 | -15.9 | 0.7 | 25.4 | 16.7
O=C(CN1C(=O)c2ccccc2C1=O)Nc1ccc(-c2nc3ccccc3o2)cc1 | -4.0 | x | -2.6 | -8.2 | 72.1* | -16.7
Cc1ccccc1-n1sc2cc(F)ccc2c1=O | -16.2 | -4.6 | 3.0 | 6.5 | 3.1 | 72.7*
COc1ccc2cc(CCOC3CCCCO3)ncc2c1 (stereo not drawn) | -26.7 | 9.4 | 14.9 | -13.3 | 60.3* | -128.6
COc1ccc(-n2ncc3c(SCC(=O)N4CCN(c5ccccc5OC)CC4)ncnc32)cc1 | 18.8 | 6.1 | -2.0 | 14.8 | 54.9* | -1.7
SMILES | Shn3 3UTR inh | TROY signal inh | LMP1 NFkB inh | MITF TRPM1 inh | TWEAK Fn14 block | Peg3 prom inh
Cc1cccc(-n2nc3c(c2NC(=O)c2ccc4c(c2)OCO4)CS(=O)(=O)C3)c1C | -0.8 | 3.3 | 6.0 | -2.0 | -7.2 | 8.2
CC(C)(C)C1C/C(=C/c2ccccn2)C(=O)/C(=C/c2ccccn2)C1 (stereo not drawn) | 94.9* | 0.6 | 86.5* | 101.7* | -30.0 | 102.3*
Cc1ccc(C(C)C)c(OCc2nn(CC(=O)c3ccc(OC(F)F)cc3)c3[n+]2CCCCC3)c1 | 38.6 | 48.1 | 10.6 | 102.3* | 34.9 | 105.4*
O=S(c1cc(Cl)cc(Cl)c1O)c1cc(Cl)cc(Cl)c1O | x | 54.1* | x | x | -2.6 | x
CCN(Cc1ccncc1)Cc1ccc(Br)cc1 | 13.6 | 13.1 | -2.5 | 4.2 | 7.2 | 11.6
Cc1cc(N2CCN(C(=O)Nc3ccc(F)cc3F)CC2)c2ccccc2n1 | 24.3 | -1.7 | 13.4 | -4.4 | 9.7 | 8.6
CC(C)CCNC(=S)Nc1ccc2nc3n(c(=O)c2c1)CCCCC3 | -12.4 | 1.5 | 62.7* | -16.2 | -15.6 | -26.4
Cc1nnc(NC(=O)c2nc(S(=O)(=O)Cc3ccccc3C)ncc2Cl)s1 | 96.4* | 28.1 | 81.1* | 79.6* | 102.3* | 105.7*
Cc1coc(NC(=O)CSc2nc(-c3ccc(Cl)cc3)cc(C(F)(F)F)c2C#N)n1 | 8.3 | 6.7 | -58.0 | 22.4 | -42.1 | 59.5*
Cc1noc(C)c1C(=O)N1CCC1(C)C(=O)NS(=O)(=O)Cc1cccc(Cl)c1 (stereo not drawn) | -23.4 | 3.1 | x | x | 0.7 | 2.2
C#CCOCCOCCOCCNc1nc(N2CCN(C(=O)CCCCCCCCCCNC(=O)[C@H](CO)n3cc(CCCSC)nn3)CC2)nc(N2CCN(C(=O)CCCCCCCCCCNC(=O)[C@H](CCCCN)n3cc(CCO)nn3)CC2)n1 | -14.9 | -5.4 | 4.0 | 7.0 | -9.8 | 14.6
CC1CCC2(CC1)NC(=O)N(CC(=O)NC(=O)Nc1ccc3c(c1)OCCO3)C2=O (stereo not drawn) | 1.6 | 30.9 | -10.5 | -13.9 | 50.0* | -7.6
COc1ccc(-c2nc(CS(=O)CC(=O)NCc3ccc(Cl)cc3)c(C)o2)cc1 (stereo not drawn) | 10.4 | 7.4 | 43.7* | 5.1 | -8.4 | 14.0
COc1ccc(-c2nn(-c3ccccc3)cc2C(=O)N/N=C/c2ccc([N+](=O)[O-])o2)cc1 | 26.7 | -0.8 | -67.7 | 89.7* | 24.6 | 30.0
O=C(CCS(=O)(=O)c1ccc(F)cc1)Nc1nc(-c2ccccn2)cs1 | 31.4 | 3.3 | 10.6 | 42.4 | 12.3 | 8.3
Cc1oc(-c2ccoc2)nc1CN(CC1CCC(=O)N1)C(C)C (stereo not drawn) | -14.0 | 6.1 | 5.2 | -2.6 | 0.7 | 3.5
CC1=C(CC(=O)O)c2cc(F)ccc2/C1=C/c1ccc(S(C)=O)cc1 (stereo not drawn) | 0.4 | 7.6 | 0.4 | -8.4 | 9.9 | 2.0
CCOc1ccccc1NC(=S)N1CCCc2ccccc21 | -3.0 | 53.6* | 3.5 | 2.8 | 52.6* | -31.8
N#C/C(=C\Nc1ccc2c(c1)OCCO2)c1nc(-c2ccccc2)cs1 | -1.0 | 7.2 | 5.2 | -16.6 | -41.8 | 9.5
